HT1080 IDH1KD tx: HT-1080 IDH1 knockdown cell toxicity (counter line). HT-1080 IDH1 knockdown viability, ATP luminescence, 48 h. Potency, µM (titrated, usually from 46.1 µM), for the others: top-dose activity, negative = toxicity, most hits filed as cytotoxic. actives 2% (n = 360,000). AID 686971;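 further: potency means the concentration at half of the fitted maximal effect; 0% = DMSO wells and -100% = cell-free medium wells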
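HT-1080-IDH1KD cells (IDH1 knocked down), 750/well in RPMI with 5% FBS, treated with compound 48 h at 37 degrees C. Viability by CellTiter-Glo luminescence, normalised to DMSO and no-cell wells; concentration-response curves classed.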
HT1080-NT tox: kills 2HG-producing HT-1080-NT fibrosarcoma cells. HT-1080-NT fibrosarcoma viability, CellTiter-Glo ATP luminescence, 48 h. Potency, µM (series often up to 46.1 µM), inactives show top-dose activity, negative = less viability, actives largely listed as cytotoxic. actives 1.6% (n = 360,000);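 further: NT is the 2HG producing partner of a matched IDH1 knockdown line; potency means the concentration at half of the fitted maximal effect; 0% = DMSO-treated cells and -100% = media-only wells without cells; nearly all actives have a fitted effect of over 55% in size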
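A 48-hour cytotoxicity screen used HT-1080-NT cells plated 2 hours before compound delivery. ATP-based CellTiter-Glo luminescence measured viability, normalized to DMSO and no-cell controls.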
DT40 TDP1 no CPT: qHTS for Inhibitors of human tyrosyl-DNA phosphodiesterase 1 (TDP1): qHTS in cells in absence of CPT; DT40 Tdp1-/- hTDP1 cells, no CPT, ATP luminescence, 48 h; Potency, µM (series often up to 46.2 µM), without a hit: top-dose activity change, negative = growth inhibition, actives largely listed as inhibitors; actives 15% (n = 420,000); further: potency means the concentration at half of the fitted maximal effect; nearly all actives have a fitted effect of over 55% in size
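Cells were dispensed at 400 per well, compounds added by pin tool, plates incubated ≥48 hr at 37 °C, then CellTiter-Glo added for 30 min at room temperature before luminescence reading. Line: DT40 Tdp1-/- complemented with hTDP1; camptothecin omitted.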
TDP1 cell CPT: DT40-hTDP1 cell growth loss with CPT; AID 686979; actives 12% (n = 420,000); chicken DT40 Tdp1-/-;hTDP1 cells + 20 nM CPT, ATP luminescence, 48 h; Potency, µM (titrated, usually from 46.2 µM), without a hit: top-dose activity change, negative = growth inhibition, most hits filed as inhibitors; further: potency means the concentration at half of the fitted maximal effect; nearly all actives have a fitted effect of over 55% in size
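Chicken DT40 Tdp1-/- cells complemented with human TDP1, 400 cells/well, exposed to compounds plus 20 nM camptothecin for at least 48 h at 37 C; viability read as ATP content by CellTiter-Glo luminescence.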
ELG1 repair inh: ELG1-dependent DNA repair inhibition. HEK293T ELG1-luciferase reporter, luminescence, 16 h; DNA damage induced by 5-fluorouridine. Potency, µM (series often up to 46.1 µM), for the others: top-dose activity change, negative = inhibition, usual class: inhibitors. actives 2.3% (n = 330,000); further: potency means the concentration at half of the fitted maximal effect; nearly all actives have a fitted effect of over 55% in size
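Cells (2,000 per well) received 5-fluorouridine plus test compound or DMSO and were incubated 16 hr at 37 °C, 5% CO2. Luciferase activity was read by luminescence 30 min after ONE-Glo addition; signal suppression marked inhibition of damage-induced ELG1 function.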
IL-1B inflam inh: blocks inflammasome-driven IL-1 beta release | activity change, % at 57.5 µM | THP-1 LPS/ATP IL-1B secretion, AlphaLISA, 16 h; hits give low values | actives 4.7% (n = 360,000); in the data active means activity change below about -50%; inconclusive means mostly about -30% to -49%
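THP-1 cells pretreated 1 hr with compounds (up to 57.5 uM final), then stimulated with LPS (250 ng/mL final) plus ATP (1.25 mM final); secreted IL-1B measured by AlphaLISA after 16 hr, decreased signal indicating inhibition.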
* marks the source's active call; other numbers are inactive results; ? = inconclusive; . = not tested or not shown; [ ] = dose if it differs, or a comment. The list is not random: actives were taken first. Their share in the collection is about 19%. Unless noted, the call rests on the fitted dose curve; in most records, active means well fitted curve in the direction sought with a large enough effect; inconclusive means small, poorly fitted or top-dose-only effect, or another doubt; inactive means no such curve, though single readings can be large; an effect the other way counts as inactive or inconclusive. Unless noted, on the % scale 0 is the no-effect control and ±100 the full control effect.

SMILES	HT1080 IDH1KD tx	HT1080-NT tox	DT40 TDP1 no CPT	TDP1 cell CPT	ELG1 repair inh	IL-1B inflam inh
Cc1ccccc1NC(=O)c1c(-c2ccccc2)noc1C	4%	1%	9.2µM*	12µM*	1%	25
Cc1cc(C)cc(N/C(N)=N/c2nc(C)cc(C)n2)c1	1%	5%	?	?	15µM*	-102*
COc1ccc(NS(=O)(=O)c2cccc(NC(=O)C3=NN(c4ccccc4)C(=O)CC3)c2)cc1	?	?	15µM*	?	9.2µM*	13
CCOC(=O)c1sc(NC(=O)c2cc3ccccc3o2)nc1C	0%	1%	-11%	0%	?	-14
CCC1NC(=O)c2cccnc2-n2c1nc1cc(F)ccc1c2=O (stereo unspecified)	12%	16%	-18%	-18%	.	14
CCOc1ccc(NC(=O)OCCN2CCN(CCc3ccccc3)C(C)C2)cc1 (stereo unspecified)	-1%	2%	?	?	.	-70*
O=C1C=C(NCc2ccccc2)c2ccccc2C1=O	4.6µM*	3.7µM*	15µM*	5.8µM*	12µM*	-101*
C=C1C(=O)OC2C1CCC(C)C1C=CC(=O)C12C (stereo unspecified)	21µM*	?	2.9µM*	3.3µM*	.	-68*
CC(C)CCN1CCC(CN2C(=S)NC[C@@H]2Cc2ccccc2)CC1	3%	3%	0%	7%	.	0
Cc1ccc([N+](=O)[O-])c2cccnc12	12%	6%	-8%	-3%	14%	15
COc1ccc(-c2nc3ccc(Br)cn3c2CC(C)(C)C)cc1OC	2%	2%	?	?	.	23
C=C(C)C1(O)OC(=O)C=C1OC (stereo unspecified)	-11%	-13%	16µM*	5.2µM*	7%	-76*
O=C(NCCCN1CCOCC1)C(=O)NCC1OCCN1S(=O)(=O)c1ccc(Cl)cc1 (stereo unspecified)	7%	21%	?	-2%	.	2
CC(=O)Nc1cccc(-c2ccnc3c2CC(C)(C(=O)NCc2ccc(F)c(F)c2)O3)c1 (stereo unspecified)	?	?	3.7µM*	3.7µM*	.	82
O=C(O)Cc1ccc(-c2ccccc2-c2ccccc2)cc1	-3%[9.24 µM]	-1%	21µM*	15µM*	2%	17
Cc1c(C(=O)NCC2(N3CCOCC3)CCCCC2)cnn1-c1nccc(-c2ccccc2F)n1	.	.	?	-8%[9.04 µM]	.	.
Cc1cccc(-c2cc(C(=O)N3CCCc4ccccc43)c3ccccc3n2)c1	-6%	-1%	?	23µM*	7.3µM*	-29
C[C@@H]1CN(Cc2ccc3c(c2)CN(Cc2cccn2-c2ccccn2)CCO3)C[C@H](C)O1	.	.	-2%	-5%[9.04 µM]	.	.
Nc1ncnc2c1ncn2C1CCCO1 (stereo unspecified)	0%	17%	-7%	3%	25%	18
CCCS(=O)(=O)NC(=O)C1(C)CCCN(C(=O)c2c(F)cccc2F)C1 (stereo unspecified)	4%	16%	-4%	-3%	.	-4
COc1ccc2nc(NC(=O)c3nc(S(=O)(=O)Cc4ccccc4F)ncc3Cl)sc2c1	.	.	1.5µM*	0.92µM*	.	.
CC(C)c1ccc2oc(-c3cc(NC(=O)c4cccnc4)ccc3Cl)nc2c1	.	.	16µM*	?	.	.
COc1cccc(Nc2nc(N)c([N+](=O)[O-])c(NCc3ccccc3)n2)c1	?	-17%	?	?	?	-27
CCCCCC(=O)NC(NC(=S)N1CCOCC1)C(Cl)(Cl)Cl (stereo unspecified)	-12%	-1%	?	?	-11%	-7
Cc1ccc2c(COC(=O)C3CSC4(C)CCC(=O)N34)cc(=O)oc2c1C (stereo unspecified)	5%	10%	5%	0%	-14%	5
SMILES	HT1080 IDH1KD tx	HT1080-NT tox	DT40 TDP1 no CPT	TDP1 cell CPT	ELG1 repair inh	IL-1B inflam inh
CSc1nc2cc(S(=O)(=O)N3CCCCC3)ccc2s1	-17%	-12%	23µM*	?	-28%	-17
CCN(CC)C(=O)Oc1ccc2c(=O)c(-c3ccccc3)coc2c1	-3%	-19%	?	?	?	-54*
Cc1cc(C)c(C(=O)C(C)OC(=O)c2ccccn2)cc1C (stereo unspecified)	24%	27%	5%	0%	2%	15
CCCn1c2ccccc2c2nnc(SC(CC)C(=O)Nc3sc4c(c3C#N)CCCC4)nc21 (stereo unspecified)	-1%	18%	?	?	?	88
Cc1ccccc1C(=O)NCc1ccc2c(c1)CCN2C(=O)c1ccc(F)cc1	.	.	-25%	-19%	.	.
CCN(CC)S(=O)(=O)c1ccc(NC(=O)c2ccc(Sc3nncn3C)c([N+](=O)[O-])c2)cc1	2%	-1%	?	?	7%	-91*
O=C(OCc1cn([C@H]2C[C@H](c3ccccc3)N(Cc3cccs3)C[C@@H]2O)nn1)c1ccccc1	3%	-1%	21µM*	?	.	-18
COc1ccc(Cc2nc3c4cnn(-c5cccc(F)c5)c4ncn3n2)cc1	.	.	8%	-4%	.	.
CN(C)C(CNC(=O)c1cc(S(=O)(=O)N(C)c2ccc(F)cc2)ccc1Cl)c1cccs1 (stereo unspecified)	-7%	-5%	5.8µM*	5.8µM*	.	1
Cn1c(=O)c2c(-c3ccccc3)n(-c3cc(Cl)c([N+](=O)[O-])cc3O)cc2n(C)c1=O	0%	-2%	-15%	?	.	52
COc1ccc(C2=NOC(C(=O)NCc3ccccn3)C2)cc1 (stereo unspecified)	-3%	-3%	-29%	-27%	9%	19
C#CC(CO)N(CCN(Cc1ccccc1)C(C#C)CO)Cc1ccccc1 (stereo unspecified)	0%	-4%	?	?	-5%	-62*
CCc1ccc(C(=O)COC(=O)C2=NN(c3ccccc3)C(=O)CC2)cc1	14%	0%	14%	3%	?	41
COc1ccc(S(=O)(=O)NCc2cccnc2)cc1OC	10%	2%	-2%	12%	2%	43
NCCCC[C@H]1CNC(=S)N1CCc1cc(C(F)(F)F)cc(C(F)(F)F)c1	-13%	-20%	?	?	0%	-51*
CCOC(=O)Cc1c(C)nc2c(-c3ccc(OC)cc3)c(C)nn2c1C	?	?	23µM*	?	?	-1
CC1CCN(C(=O)CSc2nnc3c(n2)[nH]c2ccccc23)CC1	-11%	-11%	?	-14%	-19%	10
CC(C)c1ccc(C2=CC(c3cccc(Cl)c3)n3c(nc4ccccc43)N2)cc1 (stereo unspecified)	.	.	16µM*	?	.	.

Screening results (PubChem)
